Measured values reported in PubChem BioAssay (Tox21).
Inconclusive results are not listed. Where a call stands in place of a potency, no number is given. Active and inactive are the calls of the source. Calls come from the whole dose curve.

Test: qHTS assay to identify small molecule antagonists of the estrogen receptor alpha (ER-alpha) signaling pathway using the BG1 cell line (AID 743080);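 note: BG1 cells stimulated with 17beta-estradiol alongside compound; nearly all actives have a fitted effect of over 25% in size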
Details: BG1Luc4E2 ERE-luciferase antagonist mode, luminescence; series mostly up to 70.3 µM
From the text: National Center for Advancing Translational Sciences [NCATS]
NIH Chemical Genomics Center [NCGC]
U.S. Environmental Protection Agency [EPA]
National Institutes of Environmental Health Sciences [NIEHS]
National Toxicology Program [NTP]
U.S. Food and Drug Administration [FDA]
Estrogen receptor (ER), a nuclear hormone receptor, plays an important role in development, metabolic homeostasis and reproduction. Endocrine disrupting chemicals (EDCs) and their interactions with steroid hormone receptors like ER causes disruption of normal endocrine function. Therefore, it is important to understand the effect of environmental chemicals on the ER signaling pathway. To identify ER antagonists, BG1-Luc-4E2 cell line (provided by Dr. Michael Denison from University of California) has been used to screen the Tox21 10K compound library. BG1Luc4E2 cell line endogenously expresses full-length ER-alpha and is stably transfected with a plasmid containing four estrogen responsive elements (ERE) upstream of a luciferase reporter gene.
Tox21 Assay Protocol Summary:
BG1-Luc-4E2 cells were cultured in phenol red free assay medium containing 10% charcoal stripped FBS for 5 days before the assay was performed. The cells were dispensed at 4,000 cells/4 uL of assay medium per well into white wall/solid-bottom 1536-well plates using a Multidrop Combi (ThermoFisher Scientific, Waltham, MA) dispenser. The assay plates were incubated at a 37C and 5% CO2 for 24 h, and then 23 nL of compounds dissolved in DMSO, positive controls or DMSO only was transferred to the assay plate using a Pintool station (Kalypsys, San Diego, CA), followed by addition of 1 uL of 17beta-estradiol in assay medium using a Flying Reagent Dispenser (Aurora Discovery, San Diego, CA). After the plates were incubated at 37 C and 5% CO2 for 21.5 h, 1 uL of CellTiter-Fluor reagent (Promega, Madison, WI) of measuring cytotoxicity was added using Flying Reagent Dispenser (FRD) to each well. The assay plates were incubated at 37 C and 5% CO2 for additional 30 min and the fluorescence intensity was quantified by a ViewLux plate reader (PerkinElmer, Shelton, CT). For measuring luciferase reporter gene activity, 4 uL of ONE-Glo reagent (Promega) was added to each plate using an FRD and luminescence was quantified by a ViewLux plate reader after 30 min incubation at room temperature.
Potency is the fitted concentration of half-maximal effect.

Structure (SMILES) | Potency
CCCCCCCCO | inactive
CCCCCCCCCCCC(=O)N(C)CC(=O)O | inactive
O=C(c1ccccc1)c1ccc(O)c(O)c1O | inactive
CC(C)=CCC/C(C)=C/C=O | inactive
OCC(O)CS (stereo not given) | inactive
O=C(O)C1=NN(c2ccc(S(=O)(=O)O)cc2)C(=O)C1 | inactive
COCN(COC)c1nc(N(COC)COC)nc(N(COC)COC)n1 | inactive
Cc1nnc(NS(=O)(=O)c2ccc(N)cc2)s1 | inactive
Oc1ccc(Cc2ccccc2O)cc1 | inactive
C=CC(C)(C)C | inactive
Cc1ccc(C(C)C)cc1 | inactive
OC1CCCCC1 | inactive
COc1ccc([C@@H]2CC(=O)c3c(O)cc(O[C@@H]4O[C@H](CO[C@@H]5O[C@@H](C)[C@H](O)[C@@H](O)[C@H]5O)[C@@H](O)[C@H](O)[C@H]4O)cc3O2)cc1OC | inactive
CN1CCCC1=O | inactive
CC(=O)OC(C)(C)C1CC=C(C)CC1 (stereo not given) | inactive
COc1c2ccoc2cc2oc(=O)ccc12 | inactive
CC(=O)Nc1ccc(CC(=O)O)cc1 | inactive
O=C1CCCCCCCCCCC1 | inactive
O=C1C(N(CO)C(=O)NCO)N(CO)C(=O)N1CO (stereo not given) | inactive
COc1ccc2cc3[n+](cc2c1OC)CCc1cc2c(cc1-3)OCO2 | 26.6 µM (active)

Structure (SMILES) | Potency
COc1cc(NC(=O)CC(C)=O)c(OC)cc1Cl | inactive
CCc1cccc(CC)c1N | inactive
N#CCC(=O)O | inactive
CC(C)c1ccc(C(C)C)cc1 | inactive
C=CC(=O)NCOCCCC | inactive
C[Si](C)(C)N[Si](C)(C)C | inactive
Nc1cccc(C(F)(F)F)c1 | inactive
COc1ccc(N)c(OC)c1 | inactive
Cc1ccncc1 | inactive
CCCCCCC(=O)O | inactive
CCCCCCCCCCCCCC(=O)O | inactive
CC1(C)C(=O)N(Cl)C(=O)N1Cl | inactive
CN=C(NC#N)NCCSCc1nc[nH]c1C | inactive
C[n+]1ccn(CCO)c1 | inactive
NC(N)=S | inactive
CC(=O)C(C)C | inactive
NC(=O)NC(N)=O | inactive
Cc1cc(C)cc(O)c1 | inactive
CCCN(CCC)C(=O)SCC | inactive
CC(=O)OC/C=C(\C)CCC=C(C)C | inactive
